Only some compounds are listed: those with a hit (about 4.9% of all), similar ones and a draw of the others.
Mdm2 MdmX PPI: human Mdm2/MdmX binding inhibition | SaOS-2 split-luciferase Mdm2/MdmX complementation, luminescence | inhibition, % at 8 µM | actives 3% (n = 330,000) | AID 485346;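 active = inhibition of at least 50% at 8 µM in the primary screen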
Calb FLC: affects C. albicans growth with fluconazole | actives 0.57% (n = 300,000) | growth inhibition, % (concentration not given with the values) | C. albicans CaCi-2 (fluconazole-resistant clinical isolate) + fluconazole, Alamar Blue growth, 48 h;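 active = growth inhibition above about 58% in most replicates, limit read from the data, passing the limit was not always enough; inconclusive = exactly half the replicates above a set limit; inactive = most replicates below a set limit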;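 also: all wells also contain fluconazole at 8 µg/ml as a sub-toxic cotreatment; 0% = median of DMSO wells and 100% = median of geldanamycin control wells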
PP1 counter: PP1-alpha (human) inhibition in PP5 counter-screen; P62136; purified PP1alpha, OMFP fluorescence; inhibition, % at 6.7 µM; actives 0.9% (n = 320,000);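 active = inhibition above the mean inhibition of all tested compounds plus 3 SD, computed separately for each screening campaign, cut at about 15% in these data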
PP5 primary: blocks human protein phosphatase 5 activity; actives 0.18% (n = 320,000); purified PP5c, OMFP substrate fluorescence; inhibition, % at 6.7 µM; AID 1987;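 active = inhibition above the campaign's mean inhibition across all tested compounds plus 3 SD, cut at about 9.5% in these data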;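 also: 0% = DMSO only and 100% = 100 µM cantharidin control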
Target sequence (P53041 whole entry, looked up): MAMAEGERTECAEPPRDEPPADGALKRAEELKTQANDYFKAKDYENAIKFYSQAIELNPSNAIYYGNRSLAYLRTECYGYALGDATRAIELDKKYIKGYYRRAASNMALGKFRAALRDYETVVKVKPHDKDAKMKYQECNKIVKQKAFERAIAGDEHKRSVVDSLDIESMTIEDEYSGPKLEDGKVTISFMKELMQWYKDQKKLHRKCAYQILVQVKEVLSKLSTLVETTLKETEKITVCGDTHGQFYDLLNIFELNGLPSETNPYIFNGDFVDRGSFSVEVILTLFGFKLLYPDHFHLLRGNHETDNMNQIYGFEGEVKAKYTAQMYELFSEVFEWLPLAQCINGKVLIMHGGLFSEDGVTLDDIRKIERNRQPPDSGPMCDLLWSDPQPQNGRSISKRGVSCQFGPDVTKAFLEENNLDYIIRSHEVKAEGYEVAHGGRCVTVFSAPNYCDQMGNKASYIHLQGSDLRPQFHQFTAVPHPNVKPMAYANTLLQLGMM
CSC inhib: blocks cancer stem cells; cancer stem cell-like cells viability, luminescence; inhibition, % at 7.5 µM; actives 1.1% (n = 300,000); AID 2717; in the data active = inhibition above about 75%; inconclusive = no clear call, values can overlap the other calls; tested in HMLE shEcad cells
Beta cell apopt: blocks beta cell apoptosis; protection from apoptosis, % (test concentration not listed); INS-1E cytokine-induced death, ATP luminescence, 48 h; percent of positive-control rescue, neutral wells zero; actives 0.8% (n = 300,000); AID 435005;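 active = Every replicate reaches about 75%, or at least half do and their mean reaches it too, limit read from the data; inconclusive = At least half of replicates reach the limit but their mean does not; inactive = Under half of replicates reach the limit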;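 also: 0% = cytokine-treated negative control wells and 100% = positive control rescue; higher means more ATP so stronger rescue from cytokine killing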
Mdm2 MdmX conf: human Mdm2/MdmX binding inhibition, confirmed; shares compounds with Mdm2 MdmX PPI; luminescent assay; inhibition, % at 8 µM; actives 55% (n = 10,000); AID 489028; in the data active = inhibition above about 40%
FLuc counter: inhibits full-length luciferase, flagging false Mdm2/MdmX hits. shares compounds with Mdm2 MdmX PPI. SaOS-2 full-length luciferase counterscreen, luminescence. inhibition, % at 8 µM. actives 77% (n = 6,200);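 active = mean inhibition at 8 µM reaching about 37%, which flags the compound as non-specific, limit read from the data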;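 also: p53-null SaOS-2 cells with luciferase driven by a doxycycline-inducible promoter; compound on cells about two nights before reading with doxycycline added after day one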
* hit, by the source's call.

What do the screens show for `Cc1ccccc1C(=O)N1CCN(c2ccc(NC(=O)CSc3ccc(Cl)cc3)cc2)CC1`?
Mdm2 MdmX PPI: 61*; Calb FLC: -10; PP1 counter: 6; PP5 primary: 5; CSC inhib: 25; Beta cell apopt: 9; Mdm2 MdmX conf: 49*; FLuc counter: 42*

What do the screens show for `O=C1C=C(N2CCOCC2)c2ccccc2C1=O`?
Mdm2 MdmX PPI: 74*; Calb FLC: 25; PP1 counter: 4; PP5 primary: 9; CSC inhib: 21; Beta cell apopt: 104*; Mdm2 MdmX conf: 20

Results for O=C(N/N=C/c1ccc(Cl)cc1Cl)c1cccc(N2CCCC2=O)c1 ?
Mdm2 MdmX PPI: 4; Calb FLC: 27; PP1 counter: -1; PP5 primary: 3; CSC inhib: 4; Beta cell apopt: 6

How did O=C(CN1C(=O)NC(Cc2ccccc2)C1=O)Nc1ccccc1OC(F)F (stereo not drawn) do in these assays?
Mdm2 MdmX PPI: 21; Calb FLC: -7; PP1 counter: 0; PP5 primary: -1; CSC inhib: 0; Beta cell apopt: -4

Results for O=C(COC(=O)c1cc2ccccc2oc1=O)Nc1ccc(F)cc1F ?
Mdm2 MdmX PPI: -51; Calb FLC: -2; PP1 counter: -3; PP5 primary: 2; CSC inhib: 0; Beta cell apopt: -4

What do the screens show for `CCN(Cc1ccncc1)Cc1nc(Cc2ccccc2Cl)no1`?
Mdm2 MdmX PPI: 1; Calb FLC: 1; PP1 counter: -1; PP5 primary: -1; CSC inhib: -8; Beta cell apopt: 29

What do the screens show for `COC(=O)[C@]1(C)N[C@H](CN(C)C(=O)c2ccc(C)cc2)[C@@H]2C(=O)N(C)C(=O)[C@@H]21`?
Mdm2 MdmX PPI: 7

Results for O=C(c1cccs1)N(Cc1nc2sc3c(c2c(=O)[nH]1)CCCC3)C1CCCC1 ?
Mdm2 MdmX PPI: 87*; Calb FLC: 4; PP1 counter: 8; PP5 primary: 1; CSC inhib: 1; Beta cell apopt: 1; Mdm2 MdmX conf: 82*; FLuc counter: 38*

How did CC1=NN(c2nc3ccccc3[nH]2)C(=O)C1Cc1ccccc1 (stereo not drawn) do in these assays?
Mdm2 MdmX PPI: 85*; Calb FLC: -2; PP1 counter: 9; PP5 primary: 2; CSC inhib: 100*; Beta cell apopt: 99*; Mdm2 MdmX conf: 81*; FLuc counter: 36*

What do the screens show for `CCC(C)N(CCNC(=O)c1ccc2c(c1)NC(=O)c1ccccc1S2)C1CCCCC1` (stereo not drawn)?
Mdm2 MdmX PPI: 67*; Calb FLC: -30; PP1 counter: 2; PP5 primary: 2; CSC inhib: 16; Beta cell apopt: 2; Mdm2 MdmX conf: 48*; FLuc counter: 56*

How did CCc1ccc(NC(=O)CSc2ccc(-c3ccccn3)nn2)cc1 do in these assays?
Mdm2 MdmX PPI: 71*; Calb FLC: 11; PP1 counter: 4; PP5 primary: 4; CSC inhib: 6; Beta cell apopt: 86*; Mdm2 MdmX conf: 45*; FLuc counter: 73*

What do the screens show for `Oc1c(Cl)cc(Cl)cc1CNn1cnnc1`?
Mdm2 MdmX PPI: -22; Calb FLC: 1; PP1 counter: -1; PP5 primary: -2; CSC inhib: -10; Beta cell apopt: 2

How did COC(=O)N1C(=O)[C@@](CC(C)C)(c2ccccc2)N1C(=O)OC do in these assays?
Mdm2 MdmX PPI: 51*; Calb FLC: -2; PP1 counter: -2; PP5 primary: 4; CSC inhib: 38; Beta cell apopt: -11; Mdm2 MdmX conf: 14

How did CC(=O)c1cccc(NC(=O)COC(=O)Cn2cnc3ccccc32)c1 do in these assays?
Mdm2 MdmX PPI: 7; CSC inhib: -16; Beta cell apopt: -5

How did O=C(CSc1nc(-c2ccco2)cc(C(F)(F)F)n1)Nc1ccc2c(c1)OCO2 do in these assays?
Mdm2 MdmX PPI: 62*; Calb FLC: 1; PP1 counter: 2; PP5 primary: 3; CSC inhib: 46; Beta cell apopt: -3; Mdm2 MdmX conf: 65*; FLuc counter: 44*

What do the screens show for `N#CC(C#N)=Cc1cnc(N2CCN(c3ccccc3)CC2)s1`?
Mdm2 MdmX PPI: 5; Calb FLC: -9; PP1 counter: 4; PP5 primary: 2; CSC inhib: 14; Beta cell apopt: 0

Results for Cn1c(C(=O)NCc2cccs2)cc2oc3ccccc3c21 ?
Mdm2 MdmX PPI: 77*; Calb FLC: 0; PP1 counter: 2; PP5 primary: 4; CSC inhib: -11; Beta cell apopt: -2; Mdm2 MdmX conf: 72*; FLuc counter: 28

How did O=C(Cc1csc(Nc2nc(=S)[nH]c3ccccc23)n1)NCc1cccc(Cl)c1 do in these assays?
Mdm2 MdmX PPI: 85*; PP1 counter: 0; PP5 primary: 0; CSC inhib: -6; Beta cell apopt: 3; Mdm2 MdmX conf: 18

Results for CC(=NCCc1c(C)[nH]c2ccc(C)cc12)C1=C(O)CC(c2ccccc2)CC1=O (stereo not drawn) ?
Mdm2 MdmX PPI: 49; Calb FLC: -11; PP1 counter: 0; PP5 primary: 3; CSC inhib: 64; Beta cell apopt: 1

How did Cc1nn(C)cc1C(C(=O)NC1CCCCC1)N(C(=O)Cc1cccs1)c1ccc(Cl)cc1 (stereo not drawn) do in these assays?
Mdm2 MdmX PPI: 40; Calb FLC: -3; PP1 counter: -1; PP5 primary: -1

Results for Cc1nn(-c2ccccc2)c(Cl)c1C(=O)Nc1nnc(C2CCCCC2)s1 ?
Mdm2 MdmX PPI: 13; Calb FLC: 21; PP1 counter: 0; PP5 primary: 4; CSC inhib: 6; Beta cell apopt: 6

How did CC(C)(C)C1CCC(OC(=O)CN2CCCCC2)CC1 (stereo not drawn) do in these assays?
Mdm2 MdmX PPI: 0; Calb FLC: 7; PP1 counter: -4; PP5 primary: 1; CSC inhib: -8; Beta cell apopt: 7

Results for Cc1nnn(-c2nonc2N)c1C(=O)N/N=C/c1ccccc1O ?
Mdm2 MdmX PPI: 56*; Calb FLC: -5; PP1 counter: 3; PP5 primary: 2; CSC inhib: 24; Beta cell apopt: 85*; Mdm2 MdmX conf: 61*; FLuc counter: 51*

How did O=[N+]([O-])c1c(Nc2ccccn2)cc(Cl)c2nonc12 do in these assays?
Mdm2 MdmX PPI: 100*; Calb FLC: -6; PP1 counter: 1; PP5 primary: -2; CSC inhib: 96*; Beta cell apopt: 115*; Mdm2 MdmX conf: 100*; FLuc counter: 1

Assay outcomes from PubChem.
